From PubChem BioAssay
ssDAF12 agonist: activates DAF-12 receptor from parasite S. stercoralis | 370,000 tested, 1% active | activation, % at 6.8 µM | HEK293 ssDAF-12/GRIP1 lit1-tk-luc reporter, luminescence; % of 3 µM dafachronic acid response;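 active means activation above the mean over all tested compounds plus 3 SD, cut at about 0.9% in these data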;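 further: 0% = DMSO-only wells and 100% = 3 µM delta7-dafachronic acid wells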
DAX1 inh-1: NR0B1 (DAX1) inhibition. P51843. AID 504766. HEK293 Gal4-DAX1 luciferase reporter, luminescence. inhibition, % at 6.75 µM. 340,000 tested, 0.99% active;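 active means inhibition above the mean over all tested compounds plus 3 SD, cut at about 4.2% in these data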;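 further: 0% = DAX1-transfected cells with DMSO and 100% = empty-vector control cells with DMSO; inhibition shows as a rise in luminescence from relieved DAX1 repression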
hgDAF-12 ag: activates the H. glycines DAF-12 receptor ligand-binding domain; 370,000 tested, 1.8% active; activation, % at 6.8 µM; HEK293 GAL4-hgDAF12 UAS-luciferase reporter, agonist luminescence; normalized to butyrate control;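 active means activation above a cutoff set at the mean of all screened compounds plus 3 SD, cut at about 10% in these data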;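 further: 0% = DMSO wells and 100% = sodium butyrate wells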
hcDAF-12 act: activators of H. contortus DAF-12 nuclear receptor. 370,000 tested, 1.4% active. activation, % at 6.8 µM. HEK293 hcDAF-12 lit1-tk-luc reporter, luminescence; 0% DMSO, 100% Δ7-dafachronic acid;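 active means activation above the mean of all tested compounds plus 3 SD, cut at about 5.5% in these data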;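 further: 100% = response to 3 µM Δ7-dafachronic acid high control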
DAX1 inh-2: blocks DAX1 repression of SF-1 activated StAR promoter; 370,000 tested, 1.1% active; HEK293T StAR-luciferase reporter, SF-1/DAX-1 repression relief; AID 652010; inhibition, % at 6.8 µM;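 active means inhibition above the mean over all tested compounds plus 3 SD, cut at about 3.6% in these data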;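 further: 0% = DAX-1 cells with DMSO and 100% = cells lacking DAX-1 with DMSO; higher inhibition means more luminescence from relief of DAX-1 repression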
AHR act: human AHR activation; P35869; AHR-responsive luciferase reporter cells, luminescence; activation, % at 5 µM; 320,000 tested, 2.5% active; AID 2796; in the data active means activation above about 47%;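 further: 0% = vehicle wells and 100% = reference agonist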
AHR act confirm: confirmation of human aryl hydrocarbon receptor activators. AID 2845. 2,300 tested, 87% active. shares compounds with AHR act. human cells, AHR-responsive luciferase reporter, luminescence. activation, % at 9 µM; in the data active means activation above about 49%;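 further: HepG2 hepatoma cells carrying a DRE-driven firefly luciferase reporter; 0% = vehicle wells and 100% = reference agonist wells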
PXR counter: counter-screen for AHR activators: human PXR activators; activation, % at 11.6 µM; cell-based PXR reporter, luciferase luminescence; shares compounds with AHR act; 2,300 tested, 88% active; in the data active means activation above about 11%;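 further: human hepatoma DPX-2 cells expressing full-length human PXR; 0% = DMSO and 100% = reference agonist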
Target sequence (O75469 whole entry, looked up): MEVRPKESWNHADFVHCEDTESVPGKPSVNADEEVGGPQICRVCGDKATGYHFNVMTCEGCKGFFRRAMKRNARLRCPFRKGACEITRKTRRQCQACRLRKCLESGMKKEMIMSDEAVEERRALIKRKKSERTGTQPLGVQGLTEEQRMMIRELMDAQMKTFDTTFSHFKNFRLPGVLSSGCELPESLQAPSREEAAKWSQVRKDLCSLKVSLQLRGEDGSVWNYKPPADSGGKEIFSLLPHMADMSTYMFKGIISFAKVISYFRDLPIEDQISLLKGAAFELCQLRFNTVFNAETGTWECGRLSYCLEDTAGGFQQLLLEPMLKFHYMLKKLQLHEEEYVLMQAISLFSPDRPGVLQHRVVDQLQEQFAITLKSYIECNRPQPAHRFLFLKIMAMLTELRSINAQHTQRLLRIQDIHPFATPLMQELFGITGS
* marks the source's active call; other numbers are inactive results; . = no result shown. Compounds with a hit are over-represented: about 5.7% of the library has one in this group of screens.

SMILES | ssDAF12 agonist | DAX1 inh-1 | hgDAF-12 ag | hcDAF-12 act | DAX1 inh-2 | AHR act | AHR act confirm | PXR counter
Cn1ccnc1SCc1nc2c(cnn2-c2ccccc2)c(=O)[nH]1 | -1 | 0 | -1 | -1 | 0 | 82* | 85* | 16*
CC(C)(CO)CNC(=O)CCc1nnc(CCCc2ccccc2)o1 | -1 | -1 | 1 | 2 | 0 | 0 | . | .
COc1ccc(/C=N\NC(=O)c2ccccc2OC)cc1COc1ccccc1C | -1 | -1 | -3 | 0 | -2 | 96* | 109* | 35*
O=C(Nc1ccsc1C(=O)O)c1ccccc1 | -1 | 2 | 3 | 0 | 0 | 5 | . | .
Cc1cccc(/C=N/NC(=O)c2cccc(NC(=O)c3ccccc3)c2)n1 | -1 | -1 | 3 | 2 | 0 | 106* | 102* | 28*
Cc1cc(C(F)(F)F)n2nc(-c3sccc3-n3cccc3)cc2n1 | 1 | 0 | 8 | -1 | 0 | 103* | 113* | 44*
O=[N+]([O-])c1cc(-c2nc(-c3ccncc3)no2)cc([N+](=O)[O-])c1 | -1 | 1 | 2 | 3 | -1 | 90* | 72* | .
Cn1nc(C(F)(F)F)c(C(=O)Nc2ccc(Cl)cc2)c1Cl | -1 | -1 | 1 | 0 | 0 | -4 | . | .
O=C(O)CN1C(=O)/C(=C\c2ccccc2OCc2ccc(Cl)cc2Cl)SC1=S | -3 | -4 | -13 | -6 | -2 | 82* | 59* | 29*
Cc1nnc(N2C(=O)c3cccc4c([N+](=O)[O-])ccc(c34)C2=O)s1 | -1 | -1 | -4 | 0 | 0 | 87* | 100* | .
O=C(Nc1cccc(-c2nc3cc(Cl)ccc3o2)c1)C1CCCO1 (stereo unspecified) | -2 | 1 | 5 | 1 | 1 | 118* | 126* | .
CCOc1ccc(N(CC(=O)N2CCCCCC2)S(=O)(=O)c2ccc(C)cc2)cc1 | -1 | 2 | 1 | 0 | -3 | -2 | . | .
Cc1ccc(S(=O)(=O)Nc2ccc(S(=O)(=O)Nc3nccs3)cc2)c([N+](=O)[O-])c1 | -1 | 0 | -3 | 0 | -2 | 0 | . | .
COc1ccc(OC)c2c1sc(=NC(=O)C1CC1)n2C | 0 | 0 | 2 | 5 | 2 | 24 | . | .
O=C(/C=C/c1ccc(Cl)cc1Cl)NC(=S)Nc1ccc(CN2CCOCC2)cc1 | 0 | -1 | -1 | 2 | 0 | 105* | 22 | 83*
CCOCCCNCc1ccc(OCCC(C)C)c(OC)c1 | -1 | 1 | -1 | 1 | 0 | 1 | . | .
O=c1cc(-c2ccc3c(c2)OCO3)oc2ccccc12 | -1 | 2 | 3 | 5 | 2 | 104* | 142* | 79*
CCCCNC(=O)C[C@@H]1C[C@@]2(C(=O)OC)CCCCC=C2N(Cc2ccc3c(c2)OCO3)C1=O | -1 | . | 1 | -1 | 2 | . | . | .
Cc1ccsc1C1NC(=O)c2c(sc3c2CCN(C)C3)N1 (stereo unspecified) | -1 | 0 | 2 | 0 | 0 | 92* | 54* | 17*
COCCOC(=O)c1[nH]c2c(c1C)C(=O)CC(c1ccccc1)C2 (stereo unspecified) | . | 2 | . | . | . | 115* | 56* | 124*
COc1cc(NC(=O)C/C(C)=N/NC(=O)C(=O)NC2CCCCC2)c(OC)cc1Cl | -1 | 3 | -1 | 1 | 1 | 97* | 11 | 10
CCSc1cc(N2CCCC2)nc(-c2ccc(Cl)cc2)n1 | -1 | 0 | 0 | -1 | 1 | -2 | . | .
Cc1cc(=O)[nH]c(NN=C2CCCCC2C)n1 (stereo unspecified) | -1 | . | -3 | -1 | 0 | . | . | .
CCN(C[C@H]1N[C@@](C)(C(=O)OC)[C@H]2C(=O)N(Cc3ccccc3)C(=O)[C@@H]12)C(=O)C1CCCCC1 | -1 | -2 | -3 | -1 | -1 | -1 | . | .
Cc1[nH]c2ccccc2c1SCc1ccccc1 | -1 | 0 | 1 | 1 | 0 | 128* | 103* | 38*
SMILES | ssDAF12 agonist | DAX1 inh-1 | hgDAF-12 ag | hcDAF-12 act | DAX1 inh-2 | AHR act | AHR act confirm | PXR counter
c1ccc(COc2ccc(OCCN3CCCC3)cc2)cc1 | -2 | -2 | 6 | 1 | 1 | 4 | . | .
CCN1C(=O)c2cccc3c(S(=O)(=O)Nc4ncccc4C)ccc1c23 | -2 | 2 | -2 | -1 | -1 | 4 | . | .
COc1cc(SC)ccc1C(=O)Nc1nc2ccccc2[nH]1 | -3 | -4 | -17 | -9 | -2 | -4 | . | .
COc1cc(NC(=O)c2ccc(F)cc2)c(OC)cc1Cl | 0 | -1 | 1 | 3 | 0 | 86* | 103* | 20*
CCOc1ccccc1C(=O)NCC(=O)Nc1ccc2c(c1)OCO2 | 0 | 1 | 2 | 2 | 3 | 83* | 100* | 102*
COc1ccccc1NC(=O)N1CCC(c2nc3cc(C)c(C)cc3[nH]2)CC1 | 0 | -2 | -4 | -1 | 1 | 133* | 34 | 56*
CC(C)CC(=O)NC(=S)Nc1nc(-c2cccc3ccccc23)cs1 | -1 | -1 | -1 | 0 | 0 | 80* | 53* | 29*
COc1ccc2sc(-c3ccc(SC)cc3)c(-c3ccc(O)cc3)c2c1 | -1 | -2 | 0 | -1 | -1 | 80* | 84* | 19*
Clc1ccc2c(c1)C(c1cccs1)=NNC(c1cccnc1)=N2 | -1 | 1 | 4 | 1 | 1 | 105* | 56* | 50*
CCOC(=O)C1(C)CCN1C(=O)COc1ccccc1 (stereo unspecified) | -1 | . | -3 | -1 | -1 | . | . | .
Cn1c(=O)n(C)c2cc(NC(=O)c3cccc([N+](=O)[O-])c3)c(Br)cc21 | -1 | 0 | 5 | 2 | -2 | 101* | 101* | 10
COc1ccc(Cl)cc1NC(=O)CCc1nc(-c2ccccc2F)no1 | -1 | -1 | 1 | -2 | -1 | 10 | . | .
CCCn1c(-c2cccs2)nc2nc3ccccc3nc21 | -1 | -1 | 1 | 2 | -2 | 100* | 147* | 37*
Nc1c(C(=O)c2ccc(Br)cc2)oc2ccccc12 | 0 | 2 | 10 | 5 | 2 | 122* | 176* | .
O=C(N/N=C/c1cccc(O)c1)c1ccc(COc2ccc3c(c2)CCC3)o1 | 0 | 1 | 8 | 1 | 1 | 118* | 64* | 19*
N#C[C@H](N)[C@H]1O[C@@H](n2ccc(=O)[nH]c2=O)[C@H](O)[C@@H]1O | -1 | . | 0 | 1 | 1 | . | . | .
O=C(CN1C(=O)C2(OCCO2)c2cc(Br)ccc21)NO | -1 | -1 | -1 | 2 | -1 | 1 | . | .
O=C(c1ccc(NS(=O)(=O)/C=C/c2ccccc2)cc1)N1CCCCC1 | -2 | -1 | -4 | -3 | -4 | -3 | . | .
CCCOc1ccccc1-c1nc2c([nH]1)c(=O)[nH]c(=O)n2C | -1 | 1 | 1 | -1 | -1 | 137* | 79* | 34*
Cc1cc(NC(=O)CCC(=O)N(c2ccc(F)cc2)C(C(=O)NC2CCCC2)c2ccncc2)no1 (stereo unspecified) | 0 | 3 | -1 | 0 | 0 | 91* | 81* | 21*
Cc1[nH]c2ccccc2c1C(=O)CNc1nccs1 | -1 | 1 | 6 | 2 | 0 | 83* | 34 | 26*
